The values that follow come from PubChem BioAssay (NCATS).

Values joined by “and” are separate entries in the source; they are usually repeats but may differ in a detail not shown here. Identical values can stand only once. Inconclusive results are not listed. A call without a number means that no potency is given here. Active and inactive are the calls of the source. Calls come from the whole dose curve; as a rule, active = well fitted cell-killing curve with a large enough effect; inconclusive = small, poorly fitted or top-dose-only effect, or effect the other way; inactive = no such curve, though single readings can be large or run the other way.
Potency is the fitted concentration of half-maximal effect.

A short description of this experiment: Viability qHTS for spleen associated tyrosine kinase inhibitor (SYKi) drug resistant MV4-11 cells (AID 1963824). Note: nearly all actives have a fitted effect of over 35% in size. Particulars: SYKi-resistant MV4-11 viability, CellTiter-Glo, 72 h; series mostly up to 45 µM. From the text:
Department of Medicine, Hematology/Oncology
University Hospital Frankfurt, Germany.
Trials have shown promising clinical activity of the selective SYK inhibitor entospletinib in patients with high expressing HOXA9/MEIS1 acute leukemias. As the development of resistance mechanisms is a common problem in the use of targeted drugs, we performed a chemical library screen to identify drug sensitivities in SYK inhibitor resistant AML cells. […] Glucocorticoids are potent immunosuppressants which work in part by inhibiting the transcription of cytokine genes.
Described herein is a viability screen to look for activity in the SYK inhibitor drug resistant cell line against four NCATS compound libraries (MIPE 5.0, NPC, NPACT, and Kinase) totaling 11372 compounds. Active hits were reacquired for confirmation and further secondary assay testing.
SEQUENCE No. (e.g., 1, 2, 3, etc.); […] (e.g., Cells, Incubation, Reagent, etc.); VALUE; DESCRIPTION.
1; Media; 2uL; white, solid-bottom Corning assay plate.
2; Compounds; 23nL; Echo acoustic dispenser.
3; Cell; 5uL; 500 cells per well.
4: Incubation; 72hr; 37 C, 5% CO2, 95% humidity.
5; Reagent; 3uL; CellTiter-Glo reagent (Promega).
6; Incubation; 10min; room temperature.
7; Detection; Luminescence; ViewLux plate reader (PerkinElmer).
NOTES (numbers refer to Sequence numbers above
1. Quantitative high-throughput screening (qHTS) of small molecule compounds was conducted on drug resistant SYKi MV4-11 cell line.
2. Twenty-three nanoliter of small molecule compounds were added to each assay plates using the Echo acoustic dispenser (Beckman Coulter).
3. Cells were seeded into the assay plates at a final density of 500 cells in 5uL of media per well using the Multidrop Combi dispenser.
4. Plates were covered with stainless steel gasketed lids and incubated for 72 hours at standard cell culture conditions.
5. Viability was assessed by adding 3uL of CellTiter-Glo detection reagent (Promega).
6. Plates were covered with gasket lids and incubated for 10 minutes at room temperature.
7. Luminescence was measured on a ViewLux plate reader (PerkinElmer).
For the compound `CC1(C)CC[C@]2(C(=O)O[C@@H]3O[C@H](CO)[C@@H](O)[C@H](O)[C@H]3O)CC[C@]3(C)C(=CCC4[C@@]5(C)C[C@@H](O)[C@H](O)[C@@](C)(CO)C5[C@H](O)C[C@]43C)C2C1` (stereo not given in full), the Potency entry was “inactive”.

On to `COc1ccc(CN2CCN(C(=O)CCNC(=O)c3ccc(C(C)(C)C)cc3)CC2)cc1`, for which the Potency is 9.2 µM (active).

As to `O=C1OC(c2ccc(O)cc2)(c2ccc(O)cc2)c2ccccc21`, the Potency was 18.8 µM (active).

`COc1cc2ncnc(Nc3cccc(Br)c3)c2cc1OC`: the Potency is 6.51 µM (active) and 5.25 µM (active).

In the case of `CC(C)(CNC(=O)c1cccc(-c2noc(C(F)(F)F)n2)c1)c1coc(-c2ccccc2)n1`, the Potency is 14.8 µM (active).

For the compound `COc1cc2c(Nc3ccc(NC(=O)c4ccccc4)cc3)ncnc2cc1OCCCN1CCOCC1`, the Potency was 2.06 µM (active) and 2.09 µM (active).

For `NS(=O)(=O)c1cccc2c1C(=O)c1cccc(O)c1C2=O`, the Potency is 0.468 µM (active).

Consider `Clc1ccc(C(Cn2ccnc2)OCc2ccc(Sc3ccccc3)cc2)c(Cl)c1` (stereo not given), for which the Potency is 6.61 µM (active).

`O=C(/C=C/c1ccc(O)c(O)c1)O[C@@H]1C[C@@](OC(=O)/C=C/c2ccc(O)c(O)c2)(C(=O)O)C[C@@H](O)[C@@H]1O`: the Potency entry is “inactive”.

On to `c1nc2nc(Nc3ccc(N4CCOCC4)cc3)nc(NC3CCCCC3)c2[nH]1`, for which the Potency was 317 nM (active) and 366 nM (active).

As to `COc1ccc(-c2nc(N3CCOCC3)c3sc(CN(C)c4ncc(C(=O)NO)cn4)cc3n2)cn1`, the Potency was 0.0093 µM (active).

As for `CCOC(=O)[C@@H](N)CCC(=O)N[C@@H](CSCc1ccccc1)C(=O)N[C@@H](C(=O)OCC)c1ccccc1`, the Potency was 5.9 µM (active).

For `Cc1cc(N(C)C)ccc1-c1nc2ccc(-c3nc4ccc(N5CCN(C)CC5)cc4[nH]3)cc2[nH]1`, the Potency was 0.184 µM (active).

Regarding `C[C@@H]1CN(CC(=O)Nc2ccc3c(c2)Cc2cccc(-c4cc(=O)cc(N5CCOCC5)o4)c2S3)C[C@H](C)O1`, the Potency is 4.68 µM (active).

On to `CCC[C@@H]1C[C@@H](C(=O)N[C@@H]([C@H]2O[C@H](SC)[C@H](O)[C@@H](O)[C@@H]2O)[C@@H](C)O)N(C)C1`, for which the Potency result is “inactive”.

Consider `Cc1ccc(-c2c(-c3nn(C)c4ncnc(N5CCC(N6CCCCC6)C5)c34)cnn2C)cc1` (stereo not given), for which the Potency result was “inactive”.

In the case of `CN1c2cc(O)c(N=NC(N)=O)cc2CC1S(=O)(=O)O` (stereo not given), the Potency entry is “inactive”.

On to `CC(C)C(=O)OC[C@H]1O[C@H](O[C@H]2O[C@H](CO)[C@@H](O)[C@H](O)[C@H]2O)[C@H](O)[C@@H](O)[C@@H]1O`, for which the Potency result was “inactive”.

Regarding `CC(=O)Oc1ccc(C)cc1`, the Potency entry was “inactive”.

For `N[C@@]1(C(=O)O)CS(=O)(=O)[C@H]2[C@H](C(=O)O)[C@H]21`, the Potency entry was “inactive”.

For the compound `COC1=CC(=O)CC(C)C12Oc1cc(OC)cc(O)c1C2=O` (stereo not given), the Potency result was “inactive”.

As for `Nc1ccc(C(=O)OCC(O)CO)cc1` (stereo not given), the Potency entry was “inactive”.

For the compound `COC(=O)c1ccc2c(C(=Nc3ccc(N(C)C(=O)CN4CCN(C)CC4)cc3)c3ccccc3)c(O)[nH]c2c1`, the Potency was 58 nM (active) and 66.1 nM (active).

Turning to `NC/C=C/C(=O)O`, the Potency result is “inactive”.

On to `COC(=O)C[C@@H]1C(C(=O)O)=CO[C@@H](O[C@@H]2O[C@H](CO)[C@@H](O)[C@H](O)[C@H]2O)/C1=C\COC(=O)/C=C\c1ccccc1`, for which the Potency result is “inactive”.

On to `C/C=C/C=C/C(O)=C1\C(O)=C(C)C(=O)[C@@]2(C)OC(=O)[C@@](C)(NC(=O)/C=C/C(=O)O)[C@@H]12`, for which the Potency entry is “inactive”.

On to `Cc1ccc(O)cc1`, for which the Potency entry was “inactive”.

`c1ccc(C(OC2CCN(CCCc3nn[nH]n3)CC2)c2ccccc2)cc1`: the Potency entry is “inactive”.

On to `Cc1csc2c(N[C@@H](C)CN3CCN(S(=O)(=O)c4ccc(Cl)c(Cl)c4)CC3)ncnc12`, for which the Potency is 0.231 µM (active).

With `Cn1c(=O)c2c(ncn2CCO)n(C)c1=O`, the Potency result was “inactive”.

For the compound `CN(C)CCCNC(=O)c1ccc(-c2cc(O)c3ncccc3c2)cc1`, the Potency is 5.17 µM (active) and 14.8 µM (active).

`O=C(c1cc2c(cc1F)OC(c1ccc(F)cc1)(c1ccc(Cl)cc1Cl)O2)N1CCOCC1` (stereo not given): the Potency entry was “inactive”.

On to `Nc1ccn([C@H]2O[C@@H](CO)[C@H](O)[C@H]2O)c(=O)n1`, for which the Potency is 1.46 µM (active).

As to `CC(=O)c1ccc(O[C@@H]2OC[C@@H](O)[C@H](O)[C@H]2O[C@]2(CO)O[C@H](CO)[C@@H](O)[C@@H]2O)c(O)c1`, the Potency result was “inactive”.

For the compound `CN1CCN(c2ccc(OC(F)(F)F)c(Nc3ncc4c(n3)-c3c(c(C(N)=O)nn3CCO)CC4)c2)CC1`, the Potency was 20.6 nM (active) and 46.8 nM (active).

As to `C=CC1(C)C=C2CCC3C(C)(C)C(O[C@@H]4O[C@@H](CO)[C@H](O)[C@H]4O)CCC3(C)C2CC1O[C@@H]1O[C@H](C)[C@H](O)[C@H](O)[C@H]1O` (stereo not given in full), the Potency result was “inactive”.

As to `CC(=O)NC(=O)c1ccccc1O`, the Potency entry was “inactive”.

For `O=C(NOCCO)c1ccc2cncn2c1Nc1ccc(I)cc1F`, the Potency was 0.105 µM (active).

As to `C/C(=C\c1csc(C)n1)[C@@H]1C[C@@H]2O[C@]2(C)CCC[C@H](C)[C@H](O)[C@@H](C)C(=O)C(C)(C)[C@@H](O)CC(=O)N1`, the Potency is 0.0132 µM (active).

Take `C[C@]12CCC(=O)C=C1C=C[C@@H]1[C@@H]2CC[C@@]2(C)[C@H]1CC[C@@]21CCC(=O)O1`: the Potency result was “inactive”.
